Compound activity: PubChem, Broad Institute
C2C12 statin = suppressors of simvastatin-induced myotoxicity in C2C12 myotubes | ATP luminescence, 48 h; scaled: DMSO 0, geranylgeraniol control 100 | rescue of ATP level, % at 7.49 µM | hit rate 0.78% among 330,000;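 active = mean ATP rescue above about 67%, or every replicate alone reaching that limit, limit read from the data, passing the limit was not always enough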;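 also: myotubes were challenged with 10 µM simvastatin during compound exposure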
ARNT TACC3 PPI = disrupts binding between human ARNT and TACC3 | Q9Y6A5 | AlphaScreen His-ARNT PAS-B/GST-TACC3 binding, luminescence; TACC3 fragment carries E629A point mutation | AID 623870 | inhibition, % at 9.99 µM | hit rate 0.66% among 390,000;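 active = mean inhibition of replicates at least 50% and at least half of replicates each reaching 50%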;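 also: 0% = complete ARNT plus TACC3 wells and 100% = ARNT alone without TACC3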
PglD DTNB = PglD (C. jejuni) enzyme inhibition; AID 602405; purified PglD enzyme, DTNB colorimetric CoA detection; inhibition, % at 12.5 µM; hit rate 0.098% among 360,000; in the data active = inhibition above about 16%, passing the limit was not always enough
F508del corr = correctors of CFTR F508del function in bronchial epithelial cells | CFBE cells, YFP halide quenching; stimulated with forskolin plus potentiator P3; % fluorescence drop versus neutral controls | activity (quench increase), % at 7.58 µM | hit rate 0.36% among 350,000 | AID 720511;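 active = mean added fluorescence quench of at least 8% versus neutral control, with both replicates also reaching 8%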;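 also: cells transiently co-express mutant CFTR-F508del with the halide-sensitive YFP; corrector assay measuring rescue of mutant channel to the surface after 24 h compound exposure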
Numbers without * were called inactive; x = no result given. Sampled rows, rich in hits. Any-hit rate of the full collection: about 1.4%.

SMILES | C2C12 statin | ARNT TACC3 PPI | PglD DTNB | F508del corr
O=S(=O)(Nc1cccc(F)c1)c1cccc2nsnc12 | 1 | 10 | -2 | 1
COC(=O)C[C@@H]1CC[C@@H]2[C@H](COc3ccc(NC(=O)c4cc(C)on4)cc3C(=O)N2C)O1 | -14 | 9 | 0 | 14*
C[C@@H]1CN([C@@H](C)CO)S(=O)(=O)c2ccc(C#Cc3ccc(F)cc3)cc2O[C@@H]1CN(C)C(=O)NC1CCCC1 | 31 | 0 | 1 | -1
CCc1cccc(NC(=O)COC(=O)c2cc([N+](=O)[O-])ccc2N2CCOCC2)c1 | x | x | x | 9.1*
CC(C)CC#Cc1ccc2c(c1)O[C@@H](CN(C)C(=O)Cc1ccccc1)[C@H](C)CN([C@@H](C)CO)S2(=O)=O | -43 | -18 | 2 | 1
O=C(c1ccccc1)c1ccc(Cn2cc(-c3ccccc3)nn2)cc1 | -1 | -3 | 6 | -5
C[C@@H]1CN([C@H](C)CO)C(=O)c2cc(C#CCc3ccccc3)cnc2O[C@@H]1CN(C)Cc1ccccc1 | x | x | x | 1
CCc1ccc(C(O)(CC(C)C)C(CN2CCOCC2)c2ccccc2)cc1 (configuration not stated) | 106* | -38 | 8 | 0
O=C(NCCN1CCCCC1)[C@H]1[C@H](CO)[C@H]2Cn3c(cccc3=O)[C@@H]1N2C(=O)C1CCCCC1 | 5 | 4 | 0 | 0
C/C=C/c1ccc2c(c1)O[C@@H](CN(C)C(=O)CC)[C@H](C)CN([C@@H](C)CO)S2(=O)=O | -16 | 4 | 1 | -2
Cc1ccc(S(=O)(=O)N2CCOCC2)cc1NC(=O)COC(=O)c1ccc(Cl)nc1 | 3 | 3 | -4 | 10*
COc1cc(C(=O)Oc2ccccc2OC(=O)c2cc(OC)c(OC)c(OC)c2)cc(OC)c1OC | 4 | 1 | x | -2
Cc1cc(C(=O)OCC(=O)Nc2cc(C(F)(F)F)ccc2N2CCOCC2)c(C)o1 | 94* | -4 | -3 | x
C[C@H]1CN([C@@H](C)CO)C(=O)c2cc(NC(=O)Cc3cn(C)c4ccccc34)ccc2O[C@@H]1CN(C)Cc1ccc(C(F)(F)F)cc1 | 83* | -11 | -6 | 3
CO[C@H]1CN(C)C(=O)c2ccc(NS(C)(=O)=O)cc2OC[C@@H](C)N(CC2CCOCC2)C[C@H]1C | 1 | -7 | -46 | 0
Cc1cc(C)n(-c2nnc(C)n2N)n1 | 1 | -14 | -3 | x
CC(C)CCn1nnnc1CN1CCN(C(c2ccccc2)c2ccccc2)CC1 | x | 0 | 2 | 0
CC(=O)/C(N=Nc1c(C)n(C)n(-c2ccccc2)c1=O)=C(\C)O | x | 35 | x | -1
O=C(/C(=C/c1ccc(Cl)cc1)c1nc2ccccc2[nH]1)c1cccs1 | 181* | 5 | x | x
COc1cccc(S(=O)(=O)Nc2ccc3c(c2)OC[C@@H](C)N(Cc2ccccc2F)C[C@@H](C)[C@@H](OC)CN(C)C3=O)c1 | 45 | 6 | -1 | 2
CCS(=O)(=O)c1ccc(-c2csc(-c3ccc(Cl)cc3)n2)c(Cl)c1Cl | 103* | -1 | 4 | x
O=C(Nc1ccccc1)N1C[C@@H]2[C@H](c3ccccc31)[C@@H](CO)N2C(=O)c1ccccn1 | 22 | 13 | 3 | 0
CCN1c2ccccc2N(C)C1(C)c1ccccc1 (configuration not stated) | x | 64* | 1 | x
CC(C)CC(=NNC(=O)c1ccncc1)c1cc(Cl)ccc1O | -29 | -7 | 3 | 16*
O=C(c1ccc(Cl)cc1Cl)N1CCOCC1 | 1 | -2 | -1 | -4
SMILES | C2C12 statin | ARNT TACC3 PPI | PglD DTNB | F508del corr
CCOc1ccccc1NC(=O)c1ccccc1N(C)S(C)(=O)=O | 151* | 0 | 8 | x
CNc1cncc(-c2cc(OC)ccc2OC)n1 | 1 | x | -4 | 2
Cc1[nH]n(-c2ccccc2)c(=O)c1CCO | x | 1 | x | -1
COCCNC(=O)C[C@@H]1CC[C@@H]2[C@@H](COc3ccc(NC(=O)C4CCCC4)cc3C(=O)N2C)O1 | 1 | -16 | -3 | 4
CNC[C@H]1OCCCC[C@@H](C)Oc2ccc(NS(=O)(=O)c3ccc(OC)cc3)cc2C(=O)N([C@H](C)CO)C[C@H]1C | -2 | -2 | 3 | 4
C[C@@H]1CCCCO[C@H](CN(C)S(=O)(=O)c2cn(C)cn2)[C@H](C)CN([C@@H](C)CO)C(=O)c2cc(NC(=O)c3ccncc3)ccc2O1 | x | -7 | 3 | 1
O=C(O)CSC1CC(=O)N(c2ccc(Cl)c(Cl)c2)C1=O (configuration not stated) | 138* | -6 | 3 | x
COCCNc1nnc(Cc2ccc(Cl)cc2)c(=O)[nH]1 | 5 | 5 | -1 | 0
COc1ccc(C2CC(=O)c3cnc(N)nc3C2)c(OC)c1 (configuration not stated) | 106* | -3 | 6 | x
CCC(C)c1cc(S(=O)(=O)N2CCOCC2)ccc1OC (configuration not stated) | 82* | 1 | 1 | x
C[C@H]1CN([C@@H](C)CO)S(=O)(=O)c2ccc(-c3ccc(C#N)cc3)cc2O[C@@H]1CN(C)Cc1ccccn1 | -9 | -5 | 1 | 12*
Cc1[nH]n(-c2nc(-c3ccccc3F)cc(=O)[nH]2)c(=O)c1CCO | x | 45* | x | -1
COc1c(Cl)cc(Cl)cc1C(=O)n1nc(C)cc1C | 98* | -5 | -1 | x
CC(C)NC(=O)N[C@@H]1C=C[C@H](CC(=O)O)O[C@@H]1CO | 2 | -7 | 0 | 0
O=C(CSc1nnc2ccccn12)NNC(=O)c1cccc(Cl)c1 | 113* | -7 | 2 | -1
CN(C)c1ccc2c(c1)[C@@H]1C[C@@H](CC(=O)NCc3cccc(F)c3)O[C@@H](CO)[C@@H]1O2 | 4 | 27 | 1 | 1
Cc1nc2cc(C(=O)NCCN3CCOCC3)ccc2n1-c1ccc(F)cc1F | 98* | -9 | -6 | x
Cn1ncc(C#N)c1/N=C/N1CCOCC1 | 117* | -2 | 1 | x
Cc1ccc(S(=O)(=O)N2CCN(C(=O)CN(Cc3ccco3)Cc3cccs3)CC2)cc1 | -10 | 6 | 0 | 29*
CC(C)(C)c1nnc(N/N=C/c2cc(Br)ccc2O)n(N)c1=O | x | 58* | -9 | x
COc1cnc(-c2ccccn2)nc1Sc1ccc(F)cc1 | x | 46* | x | x
NC(=O)N/N=C\c1cc(Br)ccc1O | x | 11 | x | -1
O=C(C[C@H]1C=C[C@@H](NC(=O)CN2CCOCC2)[C@H](CO)O1)NCCc1ccncc1 | x | x | x | 2
COC(=O)[C@H]1[C@H](CO)[C@H]2Cn3c(ccc(-c4ccccc4F)c3=O)[C@H]2N1Cc1cccnc1 | -15 | -7 | 0 | 0
Cc1ccc(S(=O)(=O)N2CCOCC2)cc1C(=O)NC1CCCCC1 | 71* | 25 | -4 | x
O=C1c2ccccc2C(=O)N1CCc1nc2ccccc2c(=O)n1CCCn1ccnc1 | 95* | -7 | 2 | x
CNc1oc(-c2cccs2)nc1S(=O)(=O)c1ccccc1 | x | 13 | x | 3
CC(=O)[C@@]1(O)CC[C@H]2[C@@H]3CCC4=CC(=O)CC[C@]4(C)[C@H]3[C@@H](O)C[C@@]21C | 12 | 8 | 1 | 5
Cc1nnc(NC(=O)c2ccc(S(=O)(=O)N(C)Cc3ccccc3)cc2)o1 | -21 | 46* | -2 | x
CCNc1c([N+](=O)[O-])c(=O)n(CC)c2ccccc12 | x | x | -1 | 1
